Experimental data reported in PubChem BioAssay AID1159580 (chemical genetic matrix, 2015).
The campaign covered roughly 5,500 compounds. About 2,000 (36%) were called active. Roughly 18% stayed inconclusive and do not appear here. Rule as the data show it: active = normalized growth mostly below about 0.91 (no sharp cut-off); inconclusive = no clear call, values can overlap the other calls; inactive = mostly above about 0.92. This is one part of the list.

Assay: chemical genetic growth profiling, strain panel (AID 1159580);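 also: tested at 20 µM; growth read once vehicle control cultures reached saturation at 30 °C; 1 = growth at the plate median or of vehicle wells; lower values mean less growth of the strain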
Details: growth OD

Measured: normalized growth

CCC(C)C(=O)O[C@H]1[C@H](O)C2C(CN3CC(C)CCC3[C@@]2(C)O)C2C[C@]34O[C@]5(O)C(OC(=O)C(C)(O)CC)CC[C@@]3(C)C5C(OC(C)=O)[C@@H](OC(C)=O)C4[C@@]21O (stereo partly specified)
inactive: S. cerevisiae deletion strains, locus YKL009W, strain mrt4, stronger effect = lower value 1.01 | S. cerevisiae deletion strains, locus YKL068W, stronger effect = lower value 1.01 | S. cerevisiae deletion strains, locus YKL085W, strain MDH1 (second series), stronger effect = lower value 1.03 | S. cerevisiae deletion strains, locus YKL085W, strain MDH1, stronger effect = lower value 1.03 | S. cerevisiae deletion strains, locus YKL160W, strain elf1, stronger effect = lower value 1.04 | S. cerevisiae deletion strains, locus YKL190W, strain CNB1, stronger effect = lower value 1 | S. cerevisiae deletion strains, locus YKR001C, strain vps1, stronger effect = lower value 0.983 | S. cerevisiae deletion strains, locus YKR026C, strain gcn3, stronger effect = lower value 1.01 | S. cerevisiae deletion strains, locus YKR091W, strain srl3, stronger effect = lower value 1.02 | S. cerevisiae deletion strains, locus YLL001W, strain dnm1, stronger effect = lower value 1.02 | S. cerevisiae deletion strains, locus YLL026W, stronger effect = lower value 1.01 | S. cerevisiae deletion strains, locus YLL041C, strain sdh2, stronger effect = lower value 1.04 | S. cerevisiae deletion strains, locus YLR027C, strain aat2, stronger effect = lower value 1.02 | S. cerevisiae deletion strains, locus YLR039C, strain RIC1, stronger effect = lower value 1.02 | S. cerevisiae deletion strains, locus YLR058C, strain SHM2, stronger effect = lower value 1.01 | S. cerevisiae deletion strains, locus YLR102C, strain apc9, stronger effect = lower value 0.995 | S. cerevisiae deletion strains, locus YLR113W, strain HOG1, stronger effect = lower value 0.983 | S. cerevisiae deletion strains, locus YLR221C, strain rsa3, stronger effect = lower value 1.01 | S. cerevisiae deletion strains, locus YLR258W, strain gsy2, stronger effect = lower value 1.01 | S. cerevisiae deletion strains, locus YLR262C, strain YPT6 (second series), stronger effect = lower value 1.02 | S. cerevisiae deletion strains, locus YLR262C, strain YPT6, stronger effect = lower value 1.05 | S. cerevisiae deletion strains, locus YLR268W, strain sec22, stronger effect = lower value 0.984 | S. cerevisiae deletion strains, locus YLR320W, strain mms22, stronger effect = lower value 1.02 | S. cerevisiae deletion strains, locus YLR330W, strain CHS5, stronger effect = lower value 1.01 | S. cerevisiae deletion strains, locus YLR342W, strain FKS1 (second series), stronger effect = lower value 1 | S. cerevisiae deletion strains, locus YLR342W, strain FKS1, stronger effect = lower value 1.01 | S. cerevisiae deletion strains, locus YLR357W, strain rsc2, stronger effect = lower value 1.01 | S. cerevisiae deletion strains, locus YLR370C, strain arc18, stronger effect = lower value 1.03 | S. cerevisiae deletion strains, locus YLR371W, strain rom2, stronger effect = lower value 0.984 | S. cerevisiae deletion strains, locus YLR384C, strain iki3, stronger effect = lower value 1.02 | S. cerevisiae deletion strains, locus YLR418C, strain cdc73, stronger effect = lower value 0.994 | S. cerevisiae deletion strains, locus YML016C, strain PPZ1, stronger effect = lower value 1.01 | S. cerevisiae deletion strains, locus YML032C, strain rad52, stronger effect = lower value 0.989 | S. cerevisiae deletion strains, locus YML120C, strain ndi1, stronger effect = lower value 1.01 | S. cerevisiae deletion strains, locus YML124C, strain tub3, stronger effect = lower value 0.981 | S. cerevisiae deletion strains, locus YMR058W, strain fet3, stronger effect = lower value 1.02 | S. cerevisiae deletion strains, locus YMR078C, strain ctf18, stronger effect = lower value 0.986 | S. cerevisiae deletion strains, locus YMR125W, strain sto1, stronger effect = lower value 1.02 | S. cerevisiae deletion strains, locus YMR129W, stronger effect = lower value 1.02 | S. cerevisiae deletion strains, locus YMR205C, strain PFK2, stronger effect = lower value 1.03 | S. cerevisiae deletion strains, locus YMR223W, strain ubp8, stronger effect = lower value 0.985 | S. cerevisiae deletion strains, locus YMR231W, strain pep5, stronger effect = lower value 1.02 | S. cerevisiae deletion strains, locus YMR263W, strain SAP30, stronger effect = lower value 1 | S. cerevisiae deletion strains, locus YMR307W, strain GAS1, stronger effect = lower value 1.02 | S. cerevisiae deletion strains, locus YNL067W, strain RPL9B, stronger effect = lower value 1.02 | S. cerevisiae deletion strains, locus YNL071W, strain lat1, stronger effect = lower value 1.03 | S. cerevisiae deletion strains, locus YNL128W, strain TEP1, stronger effect = lower value 1.01 | S. cerevisiae deletion strains, locus YNL153C, strain GIM3, stronger effect = lower value 1.01 | S. cerevisiae deletion strains, locus YNL183C, strain NPR1, stronger effect = lower value 0.99 | S. cerevisiae deletion strains, locus YNL209W, strain ssb2, stronger effect = lower value 1.02 | S. cerevisiae deletion strains, locus YNL233W, strain BNI4, stronger effect = lower value 1.01 | S. cerevisiae deletion strains, locus YNL248C, strain rpa49, stronger effect = lower value 1.08 | S. cerevisiae deletion strains, locus YNL250W, strain rad50, stronger effect = lower value 0.984 | S. cerevisiae deletion strains, locus YNL271C, strain bni1, stronger effect = lower value 0.982 | S. cerevisiae deletion strains, locus YNL298W, strain CLA4, stronger effect = lower value 0.991 | S. cerevisiae deletion strains, locus YNL307C, strain MCK1, stronger effect = lower value 0.994 | S. cerevisiae deletion strains, locus YNL322C, strain KRE1 (second series), stronger effect = lower value 1.02 | S. cerevisiae deletion strains, locus YNL322C, strain KRE1, stronger effect = lower value 1.01 | S. cerevisiae deletion strains, locus YNR049C, strain mso1, stronger effect = lower value 1 | S. cerevisiae deletion strains, locus YNR052C, strain pop2, stronger effect = lower value 1 | S. cerevisiae deletion strains, locus YOL006C, strain TOP1, stronger effect = lower value 1.01 | S. cerevisiae deletion strains, locus YOL012C, strain htz1 0.797 | S. cerevisiae deletion strains, locus YOL147C, strain pex11, stronger effect = lower value 0.994 | S. cerevisiae deletion strains, locus YOR001W, strain rrp6, stronger effect = lower value 0.998 | S. cerevisiae deletion strains, locus YOR061W, strain CKA2, stronger effect = lower value 1.01 | S. cerevisiae deletion strains, locus YOR069W, strain VPS5, stronger effect = lower value 1.01 | S. cerevisiae deletion strains, locus YOR070C, strain gyp1, stronger effect = lower value 1.03 | S. cerevisiae deletion strains, locus YOR080W, strain dia2, stronger effect = lower value 1.04 | S. cerevisiae deletion strains, locus YOR083W, strain WHI5, stronger effect = lower value 1.04 | S. cerevisiae deletion strains, locus YOR106W, strain vam3, stronger effect = lower value 1.06 | S. cerevisiae deletion strains, locus YOR136W, strain idh2, stronger effect = lower value 0.984 | S. cerevisiae deletion strains, locus YOR144C, strain elg1, stronger effect = lower value 0.996 | S. cerevisiae deletion strains, locus YOR184W, strain ser1, stronger effect = lower value 0.982 | S. cerevisiae deletion strains, locus YOR231W, strain MKK1, stronger effect = lower value 0.992 | S. cerevisiae deletion strains, locus YOR265W, strain rbl2, stronger effect = lower value 0.998 | S. cerevisiae deletion strains, locus YOR270C, strain vph1, stronger effect = lower value 1.11 | S. cerevisiae deletion strains, locus YOR290C, strain snf2, stronger effect = lower value 1.06 | S. cerevisiae deletion strains, locus YOR316C, strain cot1, stronger effect = lower value 0.99 | S. cerevisiae deletion strains, locus YPL051W, strain arl3, stronger effect = lower value 1.01 | S. cerevisiae deletion strains, locus YPL055C, strain LGE1, stronger effect = lower value 1.02 | S. cerevisiae deletion strains, locus YPL078C, strain atp4, stronger effect = lower value 1.05 | S. cerevisiae deletion strains, locus YPL106C, strain sse1, stronger effect = lower value 0.995 | S. cerevisiae deletion strains, locus YPL240C, strain hsp82, stronger effect = lower value 1.01 | S. cerevisiae deletion strains, locus YPL241C, strain CIN2, stronger effect = lower value 0.988 | S. cerevisiae deletion strains, locus YPL256C, strain CLN2, stronger effect = lower value 1.04 | S. cerevisiae deletion strains, locus YPR119W, strain clb2, stronger effect = lower value 0.984 | S. cerevisiae deletion strains, locus YPR141C, strain kar3, stronger effect = lower value 0.987 | S. cerevisiae deletion strains, locus YPR163C, strain tif3, stronger effect = lower value 0.99 | S. cerevisiae deletion strains, locus YPR167C, strain met16, stronger effect = lower value 0.974 | S. cerevisiae deletion strains, strain wtn01, stronger effect = lower value 0.991 | S. cerevisiae strains, strain wild type, stronger effect = lower value 1
